# Source: PubChem BioAssay
# Many of the other results were omitted from the sample, so hits are more common in it than they were.
# HIV RNase H inh: blocks HIV-1 RNase H cleavage of RNA/DNA duplex; P04585; hit rate 1.9% among 65,000; inhibition, % at 10 µM; RT-RNase H RNA/DNA duplex cleavage, fluorescence; in the data active = inhibition above about 50%
# * marks the source's active call; other numbers are inactive results; ! = not confirmed by another sample.
SMILES,HIV RNase H inh
CC(=O)c1ccc(N2CCCCCC2)c(F)c1,-50.4
CCc1ccc(CNC(=O)CN2C(=O)COc3ccccc32)cc1,-2.4
O=C(O)c1cc(S(=O)(=O)NCC2CCCO2)ccc1Cl (configuration not stated),-8.2
CC(C)COCC1CC2(CC(C)(c3csc(N)n3)OC2=O)C(=O)O1 (configuration not stated),1.5
CCn1ncc(Br)c1C(=O)Nc1nccs1,-13.8
CC(C)Oc1ccc(C2C(C(=O)c3ccco3)=C(O)C(=O)N2CCCN(C)C)cc1 (configuration not stated),0.1
Cc1ccc2oc(-c3ccc(NC(=O)c4cccnc4)cc3)nc2c1,-1.2
Nn1c(SC/C=C/c2ccccc2)nnc1-c1ccncc1,52.1*
Cc1onc(-c2ccccc2)c1C(=O)Nc1sc2c(c1C(N)=O)CCC2,-11.2
CCOc1ccc(S(=O)(=O)N(C)CCO)cc1-c1nc2c(C(C)(C)C)nn(C)c2c(=O)[nH]1,3.4
O=C(COC(=O)c1cncc(Br)c1)NCCC1=CCCCC1,4.0
Cc1cc(C)cc(N(CC(=O)NCc2ccco2)S(=O)(=O)c2c(C)noc2C)c1,-3.3
C/C=C/CSc1nc2c(c(=O)[nH]c(=O)n2C)n1C(C)C,-13.1
CCc1nc(SCC(=O)N2CCCc3ccccc32)c2c(=O)n(C)c(=O)n(C)c2n1,0.9
c1ccc(-c2nnc3sc(-c4ccncc4)nn23)cc1,26.8
COc1ccc(N2CCN(CCNC(=O)CCS(=O)(=O)c3cccc4nsnc34)CC2)cc1,11.5
COc1cccc(C(=O)N(Cc2ccc(N(C)C)cc2)C2CCS(=O)(=O)C2)c1 (configuration not stated),3.4
Cn1c(SC/C=C/c2ccccc2)nnc1-c1ccco1,-7.7
CC(C)C(=O)Nc1cccc(C(=O)Nc2nccs2)c1,-29.2
CCc1ccc(N2CSC3=C(C#N)C(c4cccs4)CC(=O)N3C2)cc1 (configuration not stated),54.2*
CCN(CC)S(=O)(=O)c1cccc2cc(C(=O)O)c(O)cc12,-4.5
COc1ccc(OC)c(-n2nnnc2SCC(=O)NCCc2ccccc2)c1,-26.4
CCCCN1c2cc(C)c(O)cc2C(C(=O)OCC)C1C (configuration not stated),-0.4
Cc1ccc2oc(-c3ccc(NC(=O)c4ccc5c(c4)OCO5)cc3)nc2c1,64.4*
C=CCn1c(-c2cc(OC)c(OC)c(OC)c2)n[nH]c1=S,46.5
SMILES,HIV RNase H inh
COc1ccc(Cn2c3nc4ccccc4nc3c3c(=O)n(Cc4ccco4)c(C)nc32)cc1,61.7*
O=C(CSc1ncc(-c2ccc(F)cc2)[nH]1)Nc1cccc(O)c1,-6.7
O=C1CC(c2cccs2)Cc2nc(NCC3CCCO3)ncc21 (configuration not stated),-20.4
O=C(Nc1cccnc1)c1coc(=O)c2ccccc12,-4.7
CCCCOc1ccc(-c2c(C#N)c(N)nc(SCC(N)=O)c2C#N)cc1,62.7*
Cc1nc2scc(-c3ccccc3)c2c(=O)n1N,-4.6
COc1cc(C2C3=C(CC(C)(C)CC3=O)Nc3c2c(=O)[nH]c(=O)n3Cc2ccccc2)ccc1O (configuration not stated),67.5*!
CCc1ccc(C2CC(=O)N3CN(c4ccccc4)CSC3=C2C#N)cc1 (configuration not stated),61.5*
COc1cc(C(=S)N2CCCCC2)ccc1OCC(=O)N1CCCC1,13.2
CCn1c(SCC(=O)Nc2ccc3c(c2)OCCO3)nnc1-c1ccco1,-1.1
CCC1Oc2ccc(C)cc2N(CC(=O)NCc2cc(OC)ccc2OC)C1=O (configuration not stated),0.4
CCc1nc2scc(-c3ccccc3)c2c(=O)n1N,-2.7
CN1Cc2cc(C(=O)c3cc(Cl)cc(CSc4ncccn4)c3O)cnc2NC1=O,59.2*
Cc1cccc2cc(COC(=O)c3ccccn3)c(=O)[nH]c12,-9.0
CCCCCSc1nc2c(c(=O)[nH]c(=O)n2C)n1C,-28.7
COc1ccc(C2CC(=O)N3CN(c4ccc(C)c(Cl)c4)CSC3=C2C#N)cc1OC (configuration not stated),18.1
Cc1cccc2cc(CN(CC3CCCO3)C(c3nnnn3Cc3ccco3)C(C)C)c(=O)[nH]c12 (configuration not stated),0.9
Cn1cnnc1SCc1ccc(-c2ccc(Br)cc2)o1,-4.6
O=C(CN(C(=O)c1cc2c(s1)CCC2)C1CCCC1)NCc1cccs1,-5.3
Cc1cccc2c1NC(C)CC2C (configuration not stated),4.4
O=c1[nH]c(Cn2nnc(-c3ccccc3)n2)nc2scc(-c3ccccc3)c12,52.9*
C=CCn1c(SCC(=C)C)nc2c1c(=O)[nH]c(=O)n2C,-53.9
CCn1c(=O)c(=O)[nH]c2cc(C(=O)N3CCN(c4ccccc4F)CC3)ccc21,-0.9
CCn1c(SCC(N)=O)nc2c1c(=O)n(C)c(=O)n2C,-1.6
COc1ccc(OC)c(C2/C(=C(\O)c3c(C)nc4ccccn34)C(=O)C(=O)N2CCCN(C)C)c1 (configuration not stated),-3.2
SMILES,HIV RNase H inh
COc1ccc(N2CCCn3c2nc2c3c(=O)n(CCc3ccccc3)c(=O)n2C)cc1,-21.0
COc1cc(C(=S)N2CCCC2)cc(Cl)c1O,70.9*
COc1ccc(NC(=O)CSc2nc(-c3ccncc3)nn2CC(=O)N2CCCC2)cc1,3.3
N#Cc1ccsc1NC(=O)CSc1ncnc2ccccc12,26.5
COc1ccc(C(=O)Nn2c(SCC(=O)NCc3ccco3)nc3ccccc3c2=O)cc1,-0.5
Cc1sc2nc(NCCO)[nH]c(=O)c2c1C,-3.9
N#CC1=C2SCN(c3ccc(F)cc3)CN2C(=O)CC1c1cccc(F)c1 (configuration not stated),51.3*
COc1ccc(OC)c(NC(=O)c2cc(-c3cc(Cl)ccc3O)n[nH]2)c1,24.4
CCCn1c(SCC(=O)c2cc(OC)ccc2OC)nnc1C(C)C,13.4
COc1ccc(N2CCN(C(=O)c3ccc(CNc4c(N5CCOCC5)c(=O)c4=O)cc3)CC2)cc1,-7.8
Cc1nnc(Sc2nc3c(c(=O)[nH]c(=O)n3C)n2Cc2ccccc2Cl)s1,-14.1
Nc1ccc(N2CCCCC2)cc1N1CCCCC1,-2.8
O=C1CC(Sc2nnc(-c3ccccc3O)o2)C(=O)N1c1ccccc1 (configuration not stated),54.9*
Clc1ccc(-c2nn3c(-c4ccccc4)nnc3s2)cc1,21.5
O=C(c1csc2c1CCCCC2)N1CCN(c2ncccn2)CC1,-4.5
Clc1ccc2nc(CN3CCCc4ccccc43)cn2c1,-23.8
CCOC(=O)c1c(NC(=O)OC)sc(C(=O)N(C)C)c1C,51.7*
Cc1cc(NC(=O)c2ccc(S(=O)(=O)N3CCCC3)cc2)nc2c1c(=O)oc1ccccc12,72.0*
COc1ccc(C2C3=C(CC(C)(C)CC3=O)Nc3c2c(=O)[nH]c(=O)n3Cc2ccccc2)cc1OC (configuration not stated),4.9
COc1ccc(Cn2c(C)nc3c(c2=O)c2nc4ccccc4nc2n3Cc2ccco2)cc1,81.3*
CCn1c(-c2ccc(F)cc2)n[nH]c1=S,-2.1
Cc1cc(Nc2nc3c(c(=O)n(C)c(=O)n3C)n2C)n(-c2ccccc2)n1,-8.7
